# In ChEMBL document CHEMBL1157539, “Thousands of chemical starting points for antimalarial lead identification” (Nature, 2010):
# Legend:
# Format in all cases: functional
# Plasmodium falciparum [1] = test: GSK_TCMDC: Inhibition of Plasmodium falciparum 3D7 in whole red blood cells, using parasite LDH activity as an index of growth. Test compounds present at 2uM
# Plasmodium falciparum [2] = test: GSK_TCMDC: Inhibition of Plasmodium falciparum Dd2 in whole red blood cells, using parasite LDH activity as an index of growth. Test compounds present at 2uM
# HepG2 = test: GSK_TCMDC: Percent inhibition of human HepG2 cell line. Test compounds present at 10uM.
SMILES,Inhibition (Plasmodium falciparum [1]) [%],Inhibition (Plasmodium falciparum [2]) [%],Inhibition (HepG2) [%]
CCCC1N=C(N)N=C(N)N1c1cccc(C(F)(F)F)c1.Cl (centres undefined),95,7,22
COc1ccc2ncc(F)c(CCN3CC[C@H](NCc4cc(C#N)c5c(c4)OCCO5)[C@H](O)C3)c2c1,96,47,51
COc1cc(Nc2ccc3cc(S(=O)(=O)N4CCCCC4C)ccc3n2)cc(OC)c1OC (centres undefined),88,78,0
c1ccc2cc3c(Nc4ccc(N5CCCCCC5)cc4)ccnc3cc2c1,94,76,10
CC(NC(=O)c1cc(-c2ccccc2)nc2c1cnn2C(C)C)C1CC1 (centres undefined),100,88,35
OC(CNCc1ccccc1OCc1ccccc1)c1cccc(Br)c1 (centres undefined),100,97,0
CC1Cc2ccccc2N1S(=O)(=O)c1cccc(C(=O)Nc2nc(-c3ccccn3)cs2)c1 (centres undefined),84,77,32
Cc1ccccc1C1CCN(C2CCC(NC(=O)c3csc(-c4cccc(Cl)c4)n3)CC2)CC1 (centres undefined),85,42,33
COc1nc2c(CCN3CC[C@@H](NCc4cc(C#N)c5c(c4)CCO5)[C@@H](O)C3)ccnc2cc1F.Cl,92,35,21
O=C(/C=C/c1ccc(Cl)c(Cl)c1)NCCCCCN1CCC(NC(=O)NC2CCCCC2)CC1,96,44,22
O=C(O)C(F)(F)F.Oc1ccc(CCNc2nc(NCCOc3cccc4ccccc34)nc(N3CCNCC3)n2)cc1,96,8,21
CCC[C@@H]([C@@H](CC(C)C)C(=O)N[C@@H](CCCCNC(=O)c1cccc(OC)c1)C(=O)Nc1nccs1)N(O)C=O,100,99,5
Cc1cc(N2Cc3ccccc3C2)nc(Nc2cccc(C#N)c2)n1,100,97,6
COc1ccc(C2C(C(=O)OC3CCCCC3)=C(C)NC3=C2C(=O)CCC3)cc1Br (centres undefined),95,94,7
Cc1cc(C(=O)NC2CCN(Cc3ccccc3)CC2)ccc1-c1nc2ccc(C(F)(F)F)cc2[nH]1,95,2,19
COc1ccc2ncc(F)c(CCN3CCC4(CC3)COC(c3cc5c(cn3)OCCO5)=N4)c2n1.O=C(O)C(=O)O,89,83,79
O=C(NCCCCNCC(Cc1cccc([O-])c1)c1ccccc1)c1ccc(NC(=O)c2ccc(Cl)cc2)cc1.[Na+] (centres undefined),96,1,0
Cc1ccc(NC(=O)Nc2ccc(S(=O)(=O)c3ccc(NC(=O)Nc4ccc(C)c(Cl)c4)cc3)cc2)cc1Cl,99,42,49
COc1cc(NC(=O)/C=C/c2cc3ccccc3n2C)ccc1OCCN(C(C)C)C(C)C.Cl,99,68,16
Cl.O=C(Nc1ccncc1)Nc1ccc2c(c1)CCN(C1CCC1)CC2,87,4,0
CC(C)C(C(=O)n1cc2c(ccc3nc(N)nc(N)c32)n1)C(C)C,98,49,58
O=C(O)C(F)(F)F.OC1CCCN(Cc2ccc(-c3ccc(-c4nc5cc(F)ccc5[nH]4)s3)cc2)C1 (centres undefined),100,99,40
Cc1ccc(Nc2nc3cc(N(C)c4ccnc(Nc5cccc(CS(C)(=O)=O)c5)n4)ccc3o2)cc1.O=C(O)C(F)(F)F,90,16,0
CC(=O)Nc1ccc(S(=O)(=O)NC2=NC(=N)N(OCc3ccc(Cl)c(Cl)c3)C(C)(C)N2)cc1,93,98,44
COc1ccc2nccc([C@@H](O)CN3CCC(NCc4cc5oc(=O)n(C)c5cc4F)CC3)c2c1.O=C(O)C(=O)O,99,72,0
COc1ccc(C(=O)CCc2ccc(O)cc2)cc1,96,90,0
Cl.Oc1ccccc1CNCC12CC3CC(CC(C3)C1)C2,98,99,0
Cl.O=C(NCCCCN1CCC(c2ccc3c(c2O)CCCC3)CC1)c1ccc(NC(=O)c2ccc(Cl)cc2)cc1,100,100,99
